Results as given in PubChem BioAssay (NCI).
This is part of a sample that, as a whole, favours compounds with a hit. Of some 83,000 tested, about 20% had one in any assay.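 Cells were grown in 96-well plates and exposed to the test compound at a single concentration for 48 hours; results are reported as percent growth, with values below 10 considered active.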 Values without a mark were called inactive. Active and inactive are the calls of the source.

Test system: HL-60(TB) leukemia
Test: NCI-60 one-dose screen, 48 h (100 = growth as untreated, 0 = no growth, -100 = all killed)
Conditions: 10 µM unless noted

Row | Structure (SMILES) | growth
1 | Cc1cc(C)cc(NC(=O)Cn2nncc2CN2C(=O)CSC2=O)c1 | 97.9%
2 | Fc1ccc2c(CN3CCO[C@H](COc4cccc(Cl)c4)C3)c[nH]c2c1 | 27.1%
3 | Cc1nc(-c2ccccc2)cc2c(O)c(C(=O)NN)[nH]c(=O)c12 | 126%
4 | Cn1cc(-c2csc(-c3cn(CCNC(=O)OC(C)(C)C)c4ccc(F)cc34)n2)c2cccnc21 | 42.7%
5 | COCCCNC(=O)c1nnn2c1nc(N)c1cc(Cl)ccc12 | 93.7%
6 | CC(Br)C(OC(=O)c1ccccc1Cl)c1cc2c(cc1Br)OCO2 (stereo not given) | 103%
7 | FC(F)(F)c1ccc(-c2cnc(Cl)nc2N2CCC3(CC2)OCCO3)cc1 | 83.6%
8 | CCC(C)(c1ccc(O)c(C)c1)c1ccc(O)c(C)c1 | 128%
9 | CC(O)CN1CC(O)=C(c2nc3ccccc3s2)C1=N (stereo not given) | 93.8%
10 | O=C(Nc1ccc(OS(=O)(=O)c2ccc(F)cc2)cc1)C12CC3CC(CC(C3)C1)C2 | 52.7%
11 | COc1ccc(-c2cc(-c3cc(OC)ccc3O)[nH]c(=O)c2C#N)cc1 | 16.9%
12 | CN(C)/N=C/c1ccccc1O | 97.1%
13 | COc1cc(-c2nc3nc4sc(C)c(C)c4c(=O)n3[nH]2)cc(OC)c1OC | 80.7%
14 | CN=C(N)N/N=C(\c1ccccc1)c1ccc(Br)cc1 | -52.5% (active)
15 | C=C1C(=O)O[C@H]2[C@H]1CC/C(COC(=O)NCc1c[nH]c3ccccc13)=C\CC[C@@]1(C)O[C@@H]21 | -46.8% (active)
16 | Cc1ccc(S(=O)(=O)N2CCCN(c3nc(-c4ccccc4)nc4nc(-c5ccccc5)oc34)CC2)cc1 | 110%
17 | Clc1ccc(Cc2nc3ccccc3s2)cc1 | 98.6%
18 | CN1CCN(CC(=O)Nc2ccc3ncnc(Nc4ccc(Oc5cccc(C(F)(F)F)c5)c(Cl)c4)c3c2)CC1 | -35.7% (active)
19 | O=C(Cn1cc(CN2C(=O)c3ccccc3S2(=O)=O)nn1)Nc1cccc(Cl)c1 | 103%
20 | CCCCOC(=O)c1ccc(NC(=O)CCl)cc1 | 25.3%

Row | Structure (SMILES) | growth
21 | CCOC(=O)/C=C1\S/C(=N\Nc2cc(=O)[nH]c3ccc(Br)cc23)N(c2ccccc2)C1=O | -12.1% (active)
22 | Cc1nc2c(O)cccc2cc1CO | 81.7%
23 | COc1ccc2c(c1)[nH]c1c(/C=C/c3ccccc3)nccc12 | 61.1%
24 | Cc1c2cccnc2c(C)c2c1c1cc(CO)ccc1n2C | 31%
25 | COc1ccc2c(c1)c(-c1nc(-c3c[nH]c4ncccc34)cs1)cn2CCN | 41.2%
26 | O=C1C(N2CCOCC2)=Cc2cccc3cccc1c23 | -26% (active)
27 | CC(=O)NCCSC(=O)C(=O)SCCNC(C)=O | 83.6%
28 | N#Cc1cnc2cc(OC[C@H](O)CO)c(NC(=O)CC3CSSC3)cc2c1Nc1ccc(OCc2cccc(F)c2)c(Cl)c1 | -83.4% (active)
29 | O=C(Nc1ccc(Cl)c(Cl)c1)OCc1ccco1 | 32.1%
30 | CCCCC[C@H]1C/C=C2/C(=O)C=C[C@@H]2C/C=C\CCCC(=O)O1 | 4.48% (active)
31 | CCc1ccc(CCC(=O)Nc2ncc(Cc3ccc(Cl)cc3)s2)o1 | -39.6% (active)
32 | COc1cc(C2NC(c3cc(OC)c(OC)c(OC)c3)C(C#N)(C#N)C2(C#N)C#N)cc(OC)c1OC (stereo not given) | 89.3%
33 | COc1cc(-c2c3c(cn2S(=O)(=O)c2ccccc2)-c2nc(N)sc2CC3)cc(OC)c1OC | 13.2%
34 | COc1ccc(-c2cc(-c3cc(OC)c(OC)c(OC)c3)c(C#N)c(=O)n2CCCCC(=O)O)cc1 | 103%
35 | COC1CC2CCC(C)C(O)(O2)C(=O)C(=O)N2CCCCC2C(=O)OC(C(C)CC2CCC(O)C(OC)C2)CC(=O)C(C)C=C(C)C(O)C(OC)C(=O)C(C)CC(C)/C=C/C=C/C=C1C (stereo not given) | 86.6%
36 | O=C(CC(=O)Nc1cccc(C(=O)O)c1)Nc1cccc(C(=O)O)c1 | 113%
37 | Cc1ccc(-c2nc(SCC(=O)N3CCN(c4cc5c(cc4F)c(=O)c(C(=O)O)cn5C4CC4)CC3)nc(Cl)c2C#N)cc1 | 101%
38 | Clc1ccc2c(NCCCCNc3nc(N4CCOCC4)nc4ccccc34)ccnc2c1 | -59.8% (active)
39 | CSc1nc(N)n2nccc2n1 | 106%
40 | O=c1nc(-c2ccccc2)c2cc(-c3ccc(C(F)(F)F)nc3)ccc2[nH]1 | 94.5%
